Test results as given in PubChem BioAssay (EPA / NIEHS).
Results filed as inconclusive are left out. Active and inactive are the calls of the source. Rule for the calls: active = hit-call score of the fitted dose curve at least 0.9, where 1 is the maximum; inconclusive = response in the unintended direction; inactive = score below 0.9.

Experiments:
[1] = molecular target: Androgen receptor (Homo sapiens) (UniProt P10275); test: ATG_AR_TRANS: Attagene TRANS-FACTORIAL HepG2 Assay for human Androgen Receptor (AR) (AID 2282973); conditions: HepG2 Attagene TRANS-FACTORIAL AR reporter transcription
Procedure, shortened: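 HepG2 cells transiently transfected with AR-Gal4 chimera and GAL4-UAS reporter units; chemical exposure 24 h. Reporter mRNA quantified by RT-PCR with fluorescent labelling and capillary electrophoresis; gain-of-signal fitted against DMSO.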

[2] = molecular target: human AMP-activated Protein Kinase, alpha 1 (AMPKa1), PRKAA1 (gene 5562) (UniProt Q13131); test: NVS_ENZ_hAMPKa1: NovaScreen (NVS) Enzymatic Assay for human AMP-activated Protein Kinase, alpha 1 (AMPKa1) (AID 2283130)
Procedure, shortened: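 Compounds were screened in duplicate at 25 uM, and those reaching ~30% inhibition were titrated up to 50 uM. The enzyme was recombinant human AMPKα1, and kinase turnover was read by fluorescence/mobility shift 1 h post-dosing as loss of signal versus DMSO.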

[3] = molecular target: human Fibroblast Growth Factor Receptor 1 (FGFR1), FGFR1 (gene 2260) (UniProt P11362); test: NVS_ENZ_hFGFR1: NovaScreen (NVS) Enzymatic Assay for human Fibroblast Growth Factor Receptor 1 (FGFR1) (AID 2283159);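 for AC50: hits lower the signal so potencies describe inhibitors of the kinase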
Procedure, shortened: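 Cell-free recombinant kinase with fluorescent substrate, product separated by electrophoretic mobility shift; read 1 hour after dosing, loss of signal relative to DMSO. Initial screen in duplicate at 25 uM, actives followed in concentration series.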

[4] = molecular target: human IkappaB Kinase alpha (IKKa), CHUK (gene 1147) (UniProt O15111); test: NVS_ENZ_hIKKa: NovaScreen (NVS) Enzymatic Assay for human IkappaB Kinase alpha (IKKa) (AID 2283167)
Procedure, shortened: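 Compounds first run in duplicate at 25 uM, those meeting threshold (e.g. 30% inhibition) retested to maximum 50 uM. Enzyme activity of recombinant IKKa measured by fluorescence with electrophoretic mobility shift separation, 1 hour post-dosing, DMSO baseline.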

[5] = molecular target: human p21 Activated Kinase 4 (PAK4), PAK4 (gene 10298) (UniProt O96013); test: NVS_ENZ_hPAK4: NovaScreen (NVS) Enzymatic Assay for human p21 Activated Kinase 4 (PAK4) (AID 2283189)
Procedure, shortened: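 Extracted PAK4 enzyme activity read by fluorescence with mobility-shift separation 1 h after chemical addition. Duplicate single-concentration screen at 25 uM, DMSO as negative control.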

[6] = molecular target: human Phosphatase and Tensin Homolog (PTEN), PTEN (gene 5728) (UniProt P60484); test: NVS_ENZ_hPTEN: NovaScreen (NVS) Enzymatic Assay for human Phosphatase and Tensin Homolog (PTEN) (AID 2283203)
Procedure, shortened: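 Loss of fluorescent product signal after mobility-shift separation reports PTEN activity, recombinant human enzyme, 1 h after compound addition. Single 25 uM duplicate screen, then concentration-response on actives; DMSO baseline.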

[7] = molecular target: human Protein Tyrosine Phosphatase Non-receptor Type 2 (PTPN2), PTPN2 (gene 5771) (UniProt P17706); test: NVS_ENZ_hPTPN2: NovaScreen (NVS) Enzymatic Assay for human Protein Tyrosine Phosphatase Non-receptor Type 2 (PTPN2) (AID 2283207)
Procedure, shortened: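 Activity measured as fluorescence after mobility-shift separation of substrate and product, 1 h after compound. Duplicate single-point 25 uM primary testing, concentration series for actives; inhibition scored as signal loss relative to DMSO baseline.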

[8] = molecular target: human Protein Tyrosine Phosphatase Receptor Type C (PTPRC), PTPRC (gene 5788) (UniProt P08575); test: NVS_ENZ_hPTPRC: NovaScreen (NVS) Enzymatic Assay for human Protein Tyrosine Phosphatase Receptor Type C (PTPRC) (AID 2283212)
Procedure, shortened: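 Absorbance-based phosphatase activity of human PTPRC protein extracted from yeast was measured 1 h post-dosing. Compounds first tested at 25 uM in duplicate, then those passing threshold in singleton concentration series to 50 uM.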

[9] = molecular target: human Raf-1 Proto-Oncogene, serine/threonine Kinase (RAF1), RAF1 (gene 5894) (UniProt P04049); test: NVS_ENZ_hRAF1: NovaScreen (NVS) Enzymatic Assay for human Raf-1 Proto-Oncogene, serine/threonine Kinase (RAF1) (AID 2283216)
Procedure, shortened: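 Single-point screening at 25 uM (duplicate), followed by singleton concentration-response to 50 uM maximum for chemicals exceeding threshold. Enzyme activity from fluorescent substrate-product mobility-shift separation after 1 h, relative to DMSO.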

[10] = molecular target: human Tyrosine Protein Kinase Receptor Tie-2 (Tie2), TEK (gene 7010) (UniProt Q02763); test: NVS_ENZ_hTie2: NovaScreen (NVS) Enzymatic Assay for human Tyrosine Protein Kinase Receptor Tie-2 (Tie2) (AID 2283225)
Procedure, shortened: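 Substrate and product were separated by mobility shift and detected by fluorescence after a 1-hour reaction with recombinant Tie2. Chemicals passing a 25 uM single-point screen were titrated to a maximum of 50 uM. Results were normalized to DMSO baseline.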

[11] = molecular target: human Acetylcholinesterase (AChE), ACHE (gene 43) (UniProt P22303); test: NVS_ENZ_hAChE: NovaScreen (NVS) Enzymatic Assay for human Acetylcholinesterase (AChE) (AID 2283129)
Procedure, shortened: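 Actives from a duplicate single-point screen (25 uM) were followed up in concentration series. Enzyme activity read by absorbance (colorimetric) 0.33 hour after dosing, cell-free, normalized to DMSO, with loss of signal scored.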

[12] = molecular target: human Matrix Metalloproteinase-1 (MMP1), MMP1 (gene 4312) (UniProt P03956); test: NVS_ENZ_hMMP1: NovaScreen (NVS) Enzymatic Assay for human Matrix Metalloproteinase-1 (MMP1) (AID 2283181)
Procedure, shortened: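 Cell-free fluorescent substrate assay of human MMP1, read after 1 h. A single 25 uM duplicate screen was followed by concentration series to a maximum of 50 uM for actives meeting threshold; inhibition analysed against DMSO baseline.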

[13] = molecular target: rat Acetylcholinesterase (AChE), Ache (gene 83817) (UniProt P37136); test: NVS_ENZ_rAChE: NovaScreen (NVS) Enzymatic Assay for rat Acetylcholinesterase (AChE) (AID 2283233)
Procedure, shortened: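 Compounds first screened at 25 uM in duplicate, then those passing threshold tested in concentration series up to 50 uM, against AChE from rat brain membranes. Enzyme activity read by absorbance at 0.33 h; inhibition scored versus DMSO.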

[14] = TOX21_TRB_BLA_Agonist_Followup_viability: Viability Assessment in the Tox21 Thyroid Hormone Receptor beta Agonism Beta-lactamase (BLA) Follow-Up Assay (AID 2283956)
Procedure, shortened: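 Viability was read as CellTiter-Glo luminescence in the same wells as the TRb-bla agonist read-out. HEK293T GAL4-TRb LBD cells were treated for 18 h (37C, 5% CO2) at 11 concentrations in triplicate. Fits were bidirectional versus DMSO baseline.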

[15] = molecular target: human Ephrin type-A Receptor 2 (EphA2), EPHA2 (gene 1969) (UniProt P29317); test: NVS_ENZ_hEphA2: NovaScreen (NVS) Enzymatic Assay for human Ephrin type-A Receptor 2 (EphA2) (AID 2283155)
Procedure, shortened: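 Enzyme activity of recombinant EphA2 read by fluorescence after mobility-shift separation, 1 h after dosing. Chemicals first tested at 25 uM (duplicate); those passing threshold run as concentration series, top 50 uM, single replicate, relative to DMSO.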

[16] = molecular target: human Caspase 2 (CASP2), CASP2 (gene 835) (UniProt P42575); test: NVS_ENZ_hCASP2: NovaScreen (NVS) Enzymatic Assay for human Caspase 2 (CASP2) (AID 2283135)
Procedure, shortened: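 Single-point duplicate testing at 25 uM preceded concentration series topping at 50 uM. Activity of the recombinant E. coli-derived protease was followed by fluorescent substrate cleavage 1 h post-dosing, relative to DMSO.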

[17] = system: rat Monoamine Oxidase, MAO-A, Central (MAOAC), gene 29253; test: NVS_ENZ_rMAOAC: NovaScreen (NVS) Enzymatic Assay for rat Monoamine Oxidase, MAO-A, Central (MAOAC) (AID 2283243);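 note: potency refers to inhibition seen as signal drop below DMSO baseline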
Procedure, shortened: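 Lysate-based radiometric enzyme assay using rat brain tissue; 1.5 h treatment; 25 uM single-point duplicate screen, concentration-response follow-up; loss of signal versus DMSO.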

[18] = molecular target: Voltage-dependent N-type calcium channel subunit alpha-1B (Rattus norvegicus) (UniProt Q02294); test: NVS_IC_rCaChN: NovaScreen (NVS) Ion Channel Assay for rat Calcium Channel, Type N (CaChN) (AID 2283317)
[19] = molecular target: rat Monoamine Oxidase, MAO-B, Peripheral (MAOBP), Maob (gene 25750) (UniProt P19643); test: NVS_ENZ_rMAOBP: NovaScreen (NVS) Enzymatic Assay for rat Monoamine Oxidase, MAO-B, Peripheral (MAOBP) (AID 2283242)
[20] = molecular target: Bile acid receptor (Homo sapiens) (UniProt Q96RI1); test: NVS_NR_hFXR_Agonist: NovaScreen (NVS) Nuclear Receptor Binding Assay for human Farnesoid X Receptor Agonism (FXR) (AID 2283347)
Procedure, shortened: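 Agonist-mode FXR assay read by time-resolved FRET 1 h after compound addition, using isolated human receptor protein without cells. Duplicate 25 uM single-point primary screen, concentration series for confirmed actives; DMSO as baseline.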

[21] = system: rat Monoamine Oxidase, MAO-A, Peripheral (MAOAP), gene 29253; test: NVS_ENZ_rMAOAP: NovaScreen (NVS) Enzymatic Assay for rat Monoamine Oxidase, MAO-A, Peripheral (MAOAP) (AID 2283237)
Procedure, shortened: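 Scintillation counting tracked MAO-A activity in a cell-free rat liver mitochondrial membrane prep, read 1.17 hours after compound addition. Single-point duplicate testing at 25 uM preceded concentration-response follow-up; activity was fitted relative to DMSO.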

[22] = molecular target: Norway rat Vesicular Monoamine Transporter (VMAT2), neurotransmitter transporter, Slc18a2 (gene 25549) (UniProt Q01827); test: NVS_TR_rVMAT2: NovaScreen (NVS) Transporter Assay for Norway rat Vesicular Monoamine Transporter (VMAT2), neurotransmitter transporter (AID 2283376);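 note: actives lower the bound radioligand signal below the DMSO level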
Procedure, shortened: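 Using rat forebrain membranes, specific radioligand binding to VMAT2 was measured by filtration and scintillation counting after 1 hour. Chemicals screened at 25 uM in duplicate, actives retested in concentration series, DMSO baseline.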

[23] = molecular target: Protein deacetylase HDAC6 (Homo sapiens) (UniProt Q9UBN7); test: NVS_ENZ_hHDAC6: NovaScreen (NVS) Enzymatic Assay for human Histone Deacetylase 6 (HDAC6) (AID 2283164)
Procedure, shortened: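 Concentration-response runs up to 50 uM followed a duplicate 25 uM single-point screen. Deacetylase activity of recombinant human HDAC6 read by fluorescence after 1 h, with mobility-shift separation of substrate and product; DMSO as baseline.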

[24] = molecular target: bovine Gamma-Aminobutyric Acid Type A Receptor BDZ, alpha 1 site (GABARa1), GABRA1 (gene 780973) (UniProt P08219); test: NVS_LGIC_bGABARa1: NovaScreen (NVS) Ligand-Gated Ion Channel Assay for bovine Gamma-Aminobutyric Acid Type A Receptor BDZ, alpha 1 site (GABARa1) (AID 2283321)
Procedure, shortened: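 Bovine cortex membrane preparation, benzodiazepine site on GABA-A alpha1; specific radioligand displacement read after 0.75 h by filtration and scintillation. Screen at 25 uM, then singleton titrations up to 50 uM; DMSO baseline.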

Measured: AC50

Sequence of human Fibroblast Growth Factor Receptor 1 (FGFR1), FGFR1 (gene 2260) (P11362 whole entry, looked up): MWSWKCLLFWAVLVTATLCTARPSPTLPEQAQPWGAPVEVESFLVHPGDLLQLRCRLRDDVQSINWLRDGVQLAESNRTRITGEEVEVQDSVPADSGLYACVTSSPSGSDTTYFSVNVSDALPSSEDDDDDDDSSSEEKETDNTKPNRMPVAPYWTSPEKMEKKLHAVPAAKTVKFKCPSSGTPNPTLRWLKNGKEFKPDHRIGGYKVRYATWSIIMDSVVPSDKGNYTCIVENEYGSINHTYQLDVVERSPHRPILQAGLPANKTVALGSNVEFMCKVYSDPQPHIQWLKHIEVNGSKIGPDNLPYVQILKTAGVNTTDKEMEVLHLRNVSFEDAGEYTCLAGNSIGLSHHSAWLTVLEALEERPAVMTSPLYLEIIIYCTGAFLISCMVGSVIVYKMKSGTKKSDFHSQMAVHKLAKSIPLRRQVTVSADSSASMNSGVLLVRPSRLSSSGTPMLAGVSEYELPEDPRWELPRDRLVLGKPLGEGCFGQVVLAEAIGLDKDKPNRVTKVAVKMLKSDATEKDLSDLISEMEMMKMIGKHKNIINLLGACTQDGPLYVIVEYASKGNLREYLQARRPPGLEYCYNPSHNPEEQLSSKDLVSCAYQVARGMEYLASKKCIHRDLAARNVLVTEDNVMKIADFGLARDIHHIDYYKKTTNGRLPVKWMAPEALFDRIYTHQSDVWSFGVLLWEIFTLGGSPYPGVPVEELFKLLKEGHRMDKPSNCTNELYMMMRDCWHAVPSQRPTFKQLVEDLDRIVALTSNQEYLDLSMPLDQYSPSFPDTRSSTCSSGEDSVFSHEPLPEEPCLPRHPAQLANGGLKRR
Sequence of human Protein Tyrosine Phosphatase Receptor Type C (PTPRC), PTPRC (gene 5788) (P08575 whole entry, looked up): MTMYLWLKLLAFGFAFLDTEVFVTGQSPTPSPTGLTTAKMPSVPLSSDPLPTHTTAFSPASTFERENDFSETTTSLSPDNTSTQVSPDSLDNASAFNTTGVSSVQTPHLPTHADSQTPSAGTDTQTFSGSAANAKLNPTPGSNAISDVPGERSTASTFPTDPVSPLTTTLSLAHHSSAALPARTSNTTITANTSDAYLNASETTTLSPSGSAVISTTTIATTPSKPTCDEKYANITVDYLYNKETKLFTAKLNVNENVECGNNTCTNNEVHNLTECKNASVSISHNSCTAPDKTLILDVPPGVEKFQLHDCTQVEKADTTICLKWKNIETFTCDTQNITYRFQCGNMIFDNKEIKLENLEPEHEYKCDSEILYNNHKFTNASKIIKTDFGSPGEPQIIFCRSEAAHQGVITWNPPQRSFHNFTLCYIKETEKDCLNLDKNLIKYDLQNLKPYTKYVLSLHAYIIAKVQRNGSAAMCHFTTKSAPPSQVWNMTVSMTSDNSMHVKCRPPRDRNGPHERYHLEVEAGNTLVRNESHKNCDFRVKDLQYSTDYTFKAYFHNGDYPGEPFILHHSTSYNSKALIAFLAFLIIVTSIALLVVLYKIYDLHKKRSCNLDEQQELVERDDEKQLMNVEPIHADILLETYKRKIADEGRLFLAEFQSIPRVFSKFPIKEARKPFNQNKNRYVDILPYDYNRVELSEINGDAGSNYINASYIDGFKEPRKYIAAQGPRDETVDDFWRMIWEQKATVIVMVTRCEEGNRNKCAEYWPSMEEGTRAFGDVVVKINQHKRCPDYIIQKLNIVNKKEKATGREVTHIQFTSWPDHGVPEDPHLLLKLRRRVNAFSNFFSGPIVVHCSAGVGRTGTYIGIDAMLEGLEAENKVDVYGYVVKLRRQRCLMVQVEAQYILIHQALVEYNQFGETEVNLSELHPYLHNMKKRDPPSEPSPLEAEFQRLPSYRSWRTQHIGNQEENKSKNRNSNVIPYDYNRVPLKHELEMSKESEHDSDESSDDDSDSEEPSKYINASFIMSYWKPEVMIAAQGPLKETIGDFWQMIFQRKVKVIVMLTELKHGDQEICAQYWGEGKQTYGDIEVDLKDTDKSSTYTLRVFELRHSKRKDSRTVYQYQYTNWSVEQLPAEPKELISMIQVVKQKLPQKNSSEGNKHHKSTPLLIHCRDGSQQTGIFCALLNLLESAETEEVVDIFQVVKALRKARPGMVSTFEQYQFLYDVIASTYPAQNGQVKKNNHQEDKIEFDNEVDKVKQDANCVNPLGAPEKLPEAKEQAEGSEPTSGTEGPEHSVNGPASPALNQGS
Sequence of human Matrix Metalloproteinase-1 (MMP1), MMP1 (gene 4312) (P03956 whole entry, looked up): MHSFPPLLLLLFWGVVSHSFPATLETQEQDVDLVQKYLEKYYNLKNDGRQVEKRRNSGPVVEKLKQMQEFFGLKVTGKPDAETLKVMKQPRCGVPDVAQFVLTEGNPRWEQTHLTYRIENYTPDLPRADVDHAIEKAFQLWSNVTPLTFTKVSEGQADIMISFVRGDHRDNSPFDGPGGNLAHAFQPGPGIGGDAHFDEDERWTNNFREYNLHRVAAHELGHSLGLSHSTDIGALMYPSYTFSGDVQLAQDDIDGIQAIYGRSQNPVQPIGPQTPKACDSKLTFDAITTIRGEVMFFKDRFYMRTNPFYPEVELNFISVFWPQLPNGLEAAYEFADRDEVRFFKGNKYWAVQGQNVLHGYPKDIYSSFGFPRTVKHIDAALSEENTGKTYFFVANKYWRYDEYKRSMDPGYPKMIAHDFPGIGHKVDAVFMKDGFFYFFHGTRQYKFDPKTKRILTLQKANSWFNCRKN
Sequence of human Acetylcholinesterase (AChE), ACHE (gene 43) (P22303 whole entry, looked up): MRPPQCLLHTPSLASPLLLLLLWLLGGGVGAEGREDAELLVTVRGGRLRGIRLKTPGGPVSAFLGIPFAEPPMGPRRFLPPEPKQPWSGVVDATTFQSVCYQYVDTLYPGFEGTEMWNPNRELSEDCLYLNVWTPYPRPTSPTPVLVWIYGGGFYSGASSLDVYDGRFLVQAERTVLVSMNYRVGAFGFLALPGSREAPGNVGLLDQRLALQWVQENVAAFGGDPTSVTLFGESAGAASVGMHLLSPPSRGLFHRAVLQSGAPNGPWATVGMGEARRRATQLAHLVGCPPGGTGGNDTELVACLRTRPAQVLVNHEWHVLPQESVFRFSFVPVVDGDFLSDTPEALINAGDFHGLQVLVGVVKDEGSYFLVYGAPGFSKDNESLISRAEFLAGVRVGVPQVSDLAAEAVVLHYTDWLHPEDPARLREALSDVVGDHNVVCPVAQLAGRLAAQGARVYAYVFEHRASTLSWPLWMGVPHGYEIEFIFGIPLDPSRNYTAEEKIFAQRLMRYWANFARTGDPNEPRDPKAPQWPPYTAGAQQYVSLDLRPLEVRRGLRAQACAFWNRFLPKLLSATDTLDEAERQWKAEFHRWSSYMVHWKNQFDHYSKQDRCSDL
Sequence of Androgen receptor (Homo sapiens) (P10275 whole entry, looked up, the tested form may be a part): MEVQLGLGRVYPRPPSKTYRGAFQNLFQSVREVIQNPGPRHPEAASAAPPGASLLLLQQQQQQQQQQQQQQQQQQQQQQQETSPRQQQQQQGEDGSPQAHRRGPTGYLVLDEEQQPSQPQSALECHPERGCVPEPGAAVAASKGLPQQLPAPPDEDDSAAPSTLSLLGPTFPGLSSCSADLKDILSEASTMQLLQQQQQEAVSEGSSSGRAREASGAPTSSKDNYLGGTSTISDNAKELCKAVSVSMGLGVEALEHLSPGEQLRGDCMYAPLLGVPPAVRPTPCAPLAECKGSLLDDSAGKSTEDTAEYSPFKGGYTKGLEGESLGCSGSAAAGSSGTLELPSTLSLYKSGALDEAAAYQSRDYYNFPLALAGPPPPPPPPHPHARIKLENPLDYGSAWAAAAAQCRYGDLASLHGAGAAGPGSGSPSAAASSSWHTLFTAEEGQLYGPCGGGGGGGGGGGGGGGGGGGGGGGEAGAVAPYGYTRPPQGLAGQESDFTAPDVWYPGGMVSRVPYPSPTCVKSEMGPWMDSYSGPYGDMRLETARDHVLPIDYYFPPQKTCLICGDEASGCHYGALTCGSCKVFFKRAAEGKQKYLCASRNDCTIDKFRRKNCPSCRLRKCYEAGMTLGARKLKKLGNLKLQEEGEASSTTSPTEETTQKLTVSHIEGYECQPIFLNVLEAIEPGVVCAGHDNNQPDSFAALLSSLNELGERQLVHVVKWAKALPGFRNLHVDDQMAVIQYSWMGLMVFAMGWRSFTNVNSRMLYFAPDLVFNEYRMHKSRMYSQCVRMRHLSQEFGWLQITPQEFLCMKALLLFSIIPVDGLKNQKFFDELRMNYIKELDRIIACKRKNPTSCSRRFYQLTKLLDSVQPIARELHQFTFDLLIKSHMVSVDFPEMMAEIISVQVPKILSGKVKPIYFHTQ
Sequence of Norway rat Vesicular Monoamine Transporter (VMAT2), neurotransmitter transporter, Slc18a2 (gene 25549) (Q01827 whole entry, looked up): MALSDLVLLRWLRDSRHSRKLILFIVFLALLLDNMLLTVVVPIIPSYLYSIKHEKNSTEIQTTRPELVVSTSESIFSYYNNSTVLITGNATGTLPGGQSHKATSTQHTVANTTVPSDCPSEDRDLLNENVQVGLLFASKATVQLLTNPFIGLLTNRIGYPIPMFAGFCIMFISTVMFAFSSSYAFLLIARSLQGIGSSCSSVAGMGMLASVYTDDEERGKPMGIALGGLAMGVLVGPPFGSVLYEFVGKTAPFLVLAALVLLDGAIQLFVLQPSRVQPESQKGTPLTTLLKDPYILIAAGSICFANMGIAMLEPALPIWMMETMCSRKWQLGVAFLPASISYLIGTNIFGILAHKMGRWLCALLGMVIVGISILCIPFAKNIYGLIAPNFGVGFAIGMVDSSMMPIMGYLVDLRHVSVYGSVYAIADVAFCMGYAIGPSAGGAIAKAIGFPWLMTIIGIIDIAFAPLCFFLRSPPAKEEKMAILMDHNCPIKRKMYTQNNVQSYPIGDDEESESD
Sequence of human Phosphatase and Tensin Homolog (PTEN), PTEN (gene 5728) (P60484 whole entry, looked up): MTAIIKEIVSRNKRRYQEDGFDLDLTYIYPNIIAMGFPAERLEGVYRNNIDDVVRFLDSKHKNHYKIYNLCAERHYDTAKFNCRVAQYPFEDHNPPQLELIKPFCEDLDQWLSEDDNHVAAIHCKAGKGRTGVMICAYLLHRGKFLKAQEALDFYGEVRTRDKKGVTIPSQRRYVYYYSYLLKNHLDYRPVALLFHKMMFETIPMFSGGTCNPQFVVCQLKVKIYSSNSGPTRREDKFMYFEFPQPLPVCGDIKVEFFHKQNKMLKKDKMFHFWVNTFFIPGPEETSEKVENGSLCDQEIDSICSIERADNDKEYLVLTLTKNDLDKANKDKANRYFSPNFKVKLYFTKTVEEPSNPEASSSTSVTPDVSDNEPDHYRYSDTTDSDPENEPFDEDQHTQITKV

CCCCCCCCCCCCc1ccccc1S(=O)(=O)O
inactive: [1]
active: [2] 11.3 µM | [3] 9.42 µM | [4] 31.7 µM | [5] 18.1 µM | [6] 13.5 µM | [7] 19.9 µM | [8] 5.18 µM | [9] 26 µM | [10] 9.14 µM

CN(C)C(=O)C1(N2CCCCC2)CCN(CC[C@@]2(c3ccc(Cl)c(Cl)c3)CN(C(=O)c3ccccc3)CCO2)CC1
inactive: [1]
active: [11] 4.93 µM | [12] 17.1 µM | [13] 9.53 µM

Cc1cc(NC(=O)C(=O)O)cc(C)c1Oc1ccc(O)c2c1CCC2
inactive: [1] | [3]

CCCN(CCC)C(=O)SCC
inactive: [1] | [11] | [14]

O=C(Nc1ccc(Cl)cc1)Nc1ccc(Cl)c(Cl)c1
inactive: [1] | [15] | [13]

CCOc1ccc2c(c1)C(C)=CC(C)(C)N2
active: [8] 8.36 µM | [17] 16.6 µM
inactive: [1] | [16] | [3]

COCC(C)OCC(C)OCC(C)O (stereo unspecified)
inactive: [1] | [16] | [3] | [18]

CCCCCCCCCCCCCCCCOS(=O)(=O)O
inactive: [1]
active: [11] 16.8 µM | [3] 1.41 µM | [12] 4.54 µM | [8] 6.6 µM

CCN(Cc1cccnc1)C(=O)c1cccc(Cl)c1[C@]1(C)C(=O)N(Cc2ccc(OC)cc2OC)c2ccc(Cl)cc21
inactive: [1] | [11] | [19]
active: [12] 9.73 µM | [17] 2.51 µM | [20] 15.1 µM

CCCOc1sc(C(=O)N2CCC(c3cc(CN)ccc3F)CC2)c(C)c1Br
active: [21] 2.6 µM | [17] 0.439 µM | [22] 2.89 µM
inactive: [1] | [11] | [15]

Nc1cccc2c(N)cccc12
inactive: [1] | [3] | [23] | [10]
active: [8] 5.35 µM | [21] 25 µM | [17] 25 µM

CCC(C)N(C)C(=O)c1cc2ccccc2c(-c2ccccc2Cl)n1 (stereo unspecified)
inactive: [1] | [2] | [3] | [19]
active: [24] 10.2 µM | [22] 9.67 µM
